Bioassay records as filed in PubChem BioAssay.
Hits are enriched below; roughly 4.3% of the tested compounds scored in any of these assays.
GLP1R ag: qHTS of GLP-1 Receptor Agonists; actives 0.007% (n = 380,000); Potency, µM (doses to about 45.6 µM), inactives show top-dose activation, usual class: activators; Glucagon-like peptide 1 receptor (Homo sapiens), P43220; HEK293 GLP-1R CRE-luciferase, luminescence, 4-6 h; cells express a hypersensitive GLP-1R form; AID 624172, 2012; note: potency is the fitted concentration of half-maximal effect; % of control where 0% means no effect
Target sequence (P43220 whole entry, looked up): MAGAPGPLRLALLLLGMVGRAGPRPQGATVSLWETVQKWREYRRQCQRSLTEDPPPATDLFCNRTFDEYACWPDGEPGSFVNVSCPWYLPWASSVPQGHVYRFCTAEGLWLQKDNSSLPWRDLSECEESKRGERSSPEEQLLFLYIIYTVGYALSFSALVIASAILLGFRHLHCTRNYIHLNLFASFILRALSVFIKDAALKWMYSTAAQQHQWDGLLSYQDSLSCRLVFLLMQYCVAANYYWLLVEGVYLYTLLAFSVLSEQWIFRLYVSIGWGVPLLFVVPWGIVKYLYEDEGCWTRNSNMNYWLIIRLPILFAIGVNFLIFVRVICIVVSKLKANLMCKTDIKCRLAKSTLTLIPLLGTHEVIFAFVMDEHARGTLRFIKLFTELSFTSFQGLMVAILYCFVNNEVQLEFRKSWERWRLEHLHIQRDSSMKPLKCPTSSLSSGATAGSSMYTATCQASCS
DRD3 antagonist: qHTS of D3 Dopamine Receptor Antagonist: qHTS; D(3) dopamine receptor (Homo sapiens), P35462; D3R cells, DiscoveRx beta-arrestin luminescence, antagonist mode; stronger effect = lower value; max response, negative = inhibition, %; actives 2.5% (n = 360,000); AID 652054, 2013; in the data active = max response below about -50%; inconclusive = no clear call, values can overlap the other calls; note: % is set by controls: 0 for no effect and ±100 for the full control effect
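Cells expressing the human receptor were seeded at 1500 cells/well, incubated overnight at 37 degrees C in 5% CO2, then exposed to library compounds with dopamine controls for 90 minutes at 37 degrees C before luminescent detection.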
DRD3 agonist: qHTS of D3 Dopamine Receptor Agonist: qHTS; actives 0.58% (n = 410,000); max activation, %; D(3) dopamine receptor (Homo sapiens), P35462; AID 652048, 2013; D3R DiscoveRx beta-arrestin cells, luminescence, 90 min; in the data active = max activation above about 30%; note: 0% is about no effect
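Agonist-mode cell screen: cells plated at 1500/well and incubated overnight at 37 °C, then exposed to library compounds for 90 min at 37 °C. Detection reagent was added for 30–60 min at room temperature, and luminescence was read.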
GLP1R inv ag: qHTS of GLP-1 Receptor Inverse Agonists (Inhibition Mode). actives 1.6% (n = 410,000). HEK293 GLP-1R CRE-luciferase, luminescence, 24 h; GLP-1R form is constitutively active. AID 624417, 2012. Potency, µM (series often up to 38.3 µM), for the others: at the top dose activity change, negative = inhibition, hits mostly inhibitors; note: potency is the fitted concentration of half-maximal effect; % is set by controls: 0 for no effect and ±100 for the full control effect; nearly all actives have a fitted effect of over 55% in size
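Inverse agonists were sought by their lowering of basal cAMP reporter luciferase output in HEK293 cells stably carrying constitutively active human GLP-1R, after 24 h compound treatment.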
An asterisk follows results filed as active; u = inconclusive; x = no result shown; ! = repeats disagree; [ ] = another dose, or the depositor's remark. Unless noted, calls come from the whole dose curve; as a rule, active = well fitted curve in the direction sought with a large enough effect; inconclusive = small, poorly fitted or top-dose-only effect, or another doubt; inactive = no such curve, though single readings can be large; an effect the other way counts as inactive or inconclusive.

SMILES	GLP1R ag	DRD3 antagonist	DRD3 agonist	GLP1R inv ag
Cc1ccccc1Nc1nc2ccccc2s1	2.4%	9.9	18.2	11.2µM*
CCc1ccc(Oc2c(C(F)(F)F)oc3c(CN4CCCC(C)C4)c(O)ccc3c2=O)cc1 (stereo not given)	x	x	4.6	-3.2%
Cc1ccc2[nH]c3nc(SCCN4CCOCC4)nnc3c2c1	-4.6%	-57.4*	-3.3	0.0%
CCN1CCN(c2ccc(N3CCN(S(=O)(=O)c4ccc(C)c([N+](=O)[O-])c4)CC3)nn2)CC1	-2.0%	-23.8	-25.6	1.58µM*
CCOC(=O)c1c(S(=O)(=O)NCC2CCN(CCc3cccs3)CC2)c(C)n(C)c1C	2.6%	-83.4*	-23.4	-24.6%
CCOC(=O)c1[nH]c2ccc(Cl)cc2c1-c1ccccc1	0.3%	-6.7	-2.7	0.0%
CC(CN1CCCCC1)OC(=O)c1cccc(F)c1 (stereo not given)	-6.0%	-50.8*	-24.0	3.0%
Oc1ccc(Cl)cc1CNCc1ccc(F)cc1	0.5%	-81.2*	-42.8	-29.4%
Cc1cccc(NC(=O)CCN2CCN(C/C=C/c3ccccc3)CC2)c1	6.4%	-63.9*	7.4	u
COc1ccc(C)cc1NC(=O)C1CCCN(c2ncnc3onc(C)c23)C1 (stereo not given)	x	x	3.5	2.6%
CC(Oc1cccc(Br)c1)C(=O)NNC(=O)c1ccccn1 (stereo not given)	0.9%	u	-16.4	11.2µM*
COc1cc(C)c(Cl)c(C)c1S(=O)(=O)NC1CC(C)(C)NC(C)(C)C1	-2.3%	2.9	-1.0	5.62µM*
CCOc1ccc(C2C(C#N)=C(N)Oc3cc(C)n(Cc4ccco4)c(=O)c32)cc1OC (stereo not given)	5.8%	-52.6*	2.7	0.2%
COc1cc(CN2CCCC(C)C2)ccc1OCc1ccccc1 (stereo not given)	1.3%	-61.9*	-11.8	u
COc1ccc(OCC(=O)NCCNC(=O)c2ccccn2)cc1	1.9%	10.9	4.6	-5.5%
CC(C(=O)Nc1cccnc1)c1ccc([N+](=O)[O-])cc1 (stereo not given)	9.2%	-15.1	-0.8	17.4%
CCOc1ccc(Nc2ccc([N+](=O)[O-])c3nonc23)cc1	11.1%	-67.2*	-16.2	-12.5%
Cc1ccc(C2=NO[C@@](CC(=O)O)(C(=O)Nc3ccc4c(c3)OCCO4)C2)cc1	4.5%	-0.5	95.4*	15.3%
Cc1cc2ccccc2c(=O)n1CC(=O)N1CCN(c2cccc(Cl)c2)CC1	0.3%	-10.0	-1.2	-13.5%
Clc1ccc2c(c1)C(C1=NCCN1)c1ccccc1CS2 (stereo not given)	-3.9%	5.8	0.7	3.16µM*
COc1ccc(NC(=O)COc2cc(O)c3c(c2)OC(C)(C)CC3=O)cc1	5.5%	0.6	-20.2	u
Cc1cc(NC(=O)c2c(Cl)cnn2C)no1	-7.2%	-71.3*	0.8	10.4%
CCN1CCN(C(=O)c2ccc(Sc3ccccc3Cl)c([N+](=O)[O-])c2)CC1	2.9%	u	-7.7	u
S=c1[nH]nc(-c2cc(-c3ccccc3)n[nH]2)n1/N=C/c1ccc(Cl)c(Cl)c1	14.2%	-8.2	-3.8	183.8%
CCN1CCOC(=O)C1CC(=O)Nc1cc(C)ccc1OC (stereo not given)	x	x	-15.7	6.8%
SMILES	GLP1R ag	DRD3 antagonist	DRD3 agonist	GLP1R inv ag
O=C(NNC1=C(C(=O)C(F)(F)F)CCC1)c1ccc(Cl)cc1	0.9%	46.6	10.9	0.0%
CCCn1c(O)c(N=NC(=O)CNC(=O)/C=C/c2ccc(OC)cc2)c2ccccc21	-2.2%	-50.0*	-18.1	-26.2%
Cc1sc2ncnc(SC(C)C(=O)N3c4ccccc4Sc4ccccc43)c2c1C (stereo not given)	0.0%	-15.6	-9.7	8.91µM*
CN(C)CCCC1(c2ccc(F)cc2)OCc2cc(C#N)ccc21 (stereo not given)	-2.6%	-58.7*	-71.8	u
O=C(NCc1ccccc1)c1cccc(COc2ccc3c(c2)CCC3)c1	-2.4%	-1.0	-0.8	4.47µM*
Cc1cccc(C(=O)N2CCC(=O)N(C(COCc3cccc(Cl)c3)Cc3ccccc3)CC2)c1 (stereo not given)	3.8%	-0.9	0.0	8.91µM*
CCN(CC)CCOC(=O)c1ccc(N)cc1Cl	-3.8%	x	-8.6	x
COc1ccccc1CNS(=O)(=O)c1cnc(N)nc1	x	x	2.3	4.1%
O=C1NN=C(c2ccccc2)CC1c1ccc(Cl)cc1Cl (stereo not given)	12.2%	4.7	4.3	7.94µM*
O=C(Nc1ccc2c(c1)OCCO2)c1c(Cl)cccc1Cl	6.8%	-9.9	-1.5	u
CC1CCN(CCc2nc3cc(NC(=O)COc4ccccc4)ccc3n2C)CC1	-5.9%	-70.6*	-15.0	11.4%
CCS(=O)(=O)NCC(c1cccnc1)N1CCN(c2ccccc2OC)CC1 (stereo not given)	-0.7%	-6.2	2.7	5.7%
O=C1C2CCCCN2C(=O)N1CCCCN1CCN(c2ccccc2Oc2ccccc2)CC1 (stereo not given)	-4.9%	-104.2*	-22.0	u
O=C(O)c1cccc(NC(=O)C2CC(=O)N(Cc3ccccc3)C2)c1 (stereo not given)	-13.9%	-50.6*	4.1	3.6%
CC#CCC(C)[C@H](O)/C=C/C1[C@H](O)C[C@@H]2C/C(=C\CCCC(=O)O)C[C@H]12 (stereo not given in full)	-4.1%	x	x	x
N#Cc1c(NC(=O)c2cc3nc(-c4ccc(Br)cc4)cc(C(F)(F)F)n3n2)sc2c1CCCC2	x	x	2.9	8.8%
COc1ccc(/C=C/c2ccc3cccc(O)c3n2)c(OC)c1OC	-3.8%	0.0	-26.3	2.51µM*
COCCNc1nc(NCCNC(C)=O)c2sc(-c3ccccc3)cc2n1	-0.3%	-25.1	-5.4	u
C(=C/c1ccccc1)/CN1CCN(C(c2ccccc2)c2ccccc2)CC1	2.4%[19.8 µM]	x	x	x
COc1ccccc1N1CCN(C2CC(=O)N(C)C2=O)CC1 (stereo not given)	-4.3%	-16.1	-9.3	1.1%
O=C(O)C1CCN(S(=O)(=O)c2cccc3cccnc23)CC1	0.1%	3.6	7.5	9.7%
NC(=O)CSC1=N/C(=C\c2ccco2)C(=O)N1c1ccc(OC(F)F)cc1	1.7%	2.7	6.3	4.3%
CC1(C(=O)NCc2ccco2)Cc2c(-c3ccccc3)ccnc2O1 (stereo not given)	-8.8%	-58.2*	-7.4	u
CCOc1cc(CC(=O)N[C@@H](CC(C)C)c2ccccc2N2CCCCC2)ccc1C(=O)O	-2.3%	36.9	96.5*!	-61.0%
COc1ccc(OC)c(/C(O)=C/C(=O)C(=O)Nc2cc(C)cc(C)c2)c1	-6.9%	-86.3*	-0.9	-4.5%
CCOC(=O)c1ccc(N2C(=O)c3[nH]nc(-c4ccc(OC)cc4)c3C2c2ccc(C)cc2)cc1 (stereo not given)	-4.8%	x	0.6	u
O=C1CCCC/C1=N\Nc1ccc(OCc2ccccc2)cc1	4.7%	6.9	1.4	2.82µM*
CCc1ccc2c(c1)C(=O)C(=O)N2CCS(=O)(=O)c1ccccc1	5.5%	-26.0	-5.5	19.5%
Cc1ccc(C)c(OCCCN2CCc3ccccc3C2)c1	-2.4%	-88.6*	-12.4	u
